Screening data: PubChem, National Center for Advancing Translational Sciences (NCATS)
HT1080-NT tox – kills 2HG-producing HT-1080-NT fibrosarcoma cells. HT-1080-NT fibrosarcoma viability, CellTiter-Glo ATP luminescence, 48 h. hit rate 1.6% among 360,000. Potency, µM (top dose mostly 46.1 µM), without a hit: at the top dose activity, negative = less viability, most hits filed as cytotoxic;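 further: NT is the 2HG producing partner of a matched IDH1 knockdown line; potency means the concentration at half of the fitted maximal effect; 0% = DMSO-treated cells and -100% = media-only wells without cells; nearly all actives have a fitted effect of over 55% in size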
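Compounds were tested in concentration-response format on HT-1080-NT cells for 48 hours at 37 degrees C. Cell viability came from CellTiter-Glo luminescence; curves were classified by r2, response magnitude and activity.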
DT40 TDP1 CPT – growth inhibition of DT40 Tdp1-/-;hTDP1 cells with camptothecin (screen for TDP1 inhibitors) | hit rate 12% among 420,000 | chicken DT40 Tdp1-/-;hTDP1 cells + 20 nM CPT, ATP luminescence, 48 h | Potency, µM (doses to about 46.2 µM), for inactives: at the highest dose activity change, negative = growth inhibition, actives largely listed as inhibitors | AID 686979; further: potency means the concentration at half of the fitted maximal effect; nearly all actives have a fitted effect of over 55% in size
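Chicken DT40 Tdp1-/- cells stably complemented with human TDP1 were seeded at 400 cells/well in medium containing 20 nM camptothecin, exposed to pin-transferred compounds, and grown at 37 °C for at least 48 hr. Viability was read as ATP luminescence.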
HT1080 IDH1KD tx – toxicity to HT-1080 IDH1 knockdown cells (counter line) | HT-1080 IDH1 knockdown viability, ATP luminescence, 48 h | Potency, µM (highest dose often 46.1 µM), without a hit: at the highest dose activity, negative = toxicity, usual class: cytotoxic | hit rate 2% among 360,000 | AID 686971;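 further: potency means the concentration at half of the fitted maximal effect; 0% = DMSO wells and -100% = cell-free medium wells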
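Using the IDH1-knockdown HT-1080 line run in the same batch and compound series as the NT line, viability after 48 h at 37 °C was determined by CellTiter-Glo luminescence and expressed as % activity.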
12-LOX inh – blocks human arachidonate 12S-lipoxygenase | P18054 | purified 12hLO, xylenol orange hydroperoxide absorbance | Potency, µM (titrated, usually from 108 µM), for inactives: at the top dose activity change, negative = inhibition, hits mostly inhibitors | hit rate 1.1% among 580,000 | AID 1671190; further: potency means the concentration at half of the fitted maximal effect
Target sequence (P18054 whole entry, looked up): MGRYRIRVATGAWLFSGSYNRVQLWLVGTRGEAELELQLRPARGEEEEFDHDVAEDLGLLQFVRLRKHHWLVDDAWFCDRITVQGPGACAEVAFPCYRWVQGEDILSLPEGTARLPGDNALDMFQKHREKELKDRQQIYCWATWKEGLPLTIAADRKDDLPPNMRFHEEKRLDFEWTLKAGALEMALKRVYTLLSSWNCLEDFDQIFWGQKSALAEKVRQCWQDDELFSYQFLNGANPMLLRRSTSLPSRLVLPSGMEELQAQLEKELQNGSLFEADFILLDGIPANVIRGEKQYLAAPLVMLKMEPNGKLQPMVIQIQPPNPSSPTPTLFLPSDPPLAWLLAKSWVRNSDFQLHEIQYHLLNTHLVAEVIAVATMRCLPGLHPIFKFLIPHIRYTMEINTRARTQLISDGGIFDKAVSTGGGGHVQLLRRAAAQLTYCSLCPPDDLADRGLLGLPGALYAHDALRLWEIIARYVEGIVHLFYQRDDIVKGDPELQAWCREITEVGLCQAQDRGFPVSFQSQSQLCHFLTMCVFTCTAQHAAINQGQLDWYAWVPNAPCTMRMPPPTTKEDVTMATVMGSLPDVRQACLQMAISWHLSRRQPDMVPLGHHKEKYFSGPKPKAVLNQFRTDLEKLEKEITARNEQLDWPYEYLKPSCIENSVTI
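Purified human 12hLO at 150 nM in 25 mM Hepes, 0.01% Triton X-100, pH 7.0, preincubated 15 min at room temperature with compound. Reaction started with 40 uM arachidonic acid, 30 min at room temperature. Hydroperoxide measured by Fe-xylenol orange, 573/405 nm absorbance ratio.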
IL1B secr inh – blocks inflammasome-driven IL-1 beta release; THP-1 LPS/ATP IL-1B secretion, AlphaLISA, 16 h; hits give low values; activity change, % at 57.5 µM; hit rate 4.7% among 360,000; AID 743279; in the data active means activity change below about -50%; inconclusive means mostly about -30% to -49%
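THP-1 cells pretreated 1 hr with compounds (up to 57.5 uM final), then stimulated with LPS (250 ng/mL final) plus ATP (1.25 mM final); secreted IL-1B measured by AlphaLISA after 16 hr, decreased signal indicating inhibition.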
TDP1 cell noCPT – qHTS for Inhibitors of human tyrosyl-DNA phosphodiesterase 1 (TDP1): qHTS in cells in absence of CPT; DT40 Tdp1-/- hTDP1 cells, no CPT, ATP luminescence, 48 h; Potency, µM (top dose mostly 46.2 µM), inactives show at the top dose activity change, negative = growth inhibition, most hits filed as inhibitors; hit rate 15% among 420,000; AID 686978, 2013; further: potency means the concentration at half of the fitted maximal effect; nearly all actives have a fitted effect of over 55% in size
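Growth kinetics read by CellTiter-Glo luminescence after ≥48 hr at 37 °C. Cells: DT40 Tdp1-/- stably carrying human TDP1, 400 per well, compound exposure in the absence of CPT (DMSO vehicle).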
The depositor's hits bear a star; u = inconclusive; x = no result given; [ ] = dose if it differs, or a comment. Many of the other results were omitted from the sample, so hits are more common in it than they were. Unless noted, the call rests on the fitted dose curve; in most records, active means well fitted curve in the direction sought with a large enough effect; inconclusive means small, poorly fitted or top-dose-only effect, or another doubt; inactive means no such curve, though single readings can be large; an effect the other way counts as inactive or inconclusive. Unless noted, on the % scale 0 is the no-effect control and ±100 the full control effect.

SMILES	HT1080-NT tox	DT40 TDP1 CPT	HT1080 IDH1KD tx	12-LOX inh	IL1B secr inh	TDP1 cell noCPT
CCOC(=O)[C@]12CCCC=C1N(Cc1cccc3ccccc13)C(=O)[C@H](CC(=O)NCc1cccc3ccccc13)C2	-10%	u	-28%	5%	-6	u
COc1ccc(N2CC(C(=O)N3CCC(C(=O)NCc4cccs4)C3)NC2=O)cc1 (stereo unspecified)	x	x	x	61%	x	x
NC(=O)CC(NC(=O)c1ccccc1)c1ccc(N2CCC(Br)CC2)c([N+](=O)[O-])c1 (stereo unspecified)	9%	18µM*	9%	-12%	5	10µM*
Cc1cnn(CCC(=O)N2CCC3(CCOCC3)CC2)c1	x	x	x	41%	x	x
COc1cccc(C(Nc2ccccc2)c2ccc3ccc(C)nc3c2O)c1 (stereo unspecified)	10µM*	5.8µM*	7.3µM*	-21%	55	5.2µM*
CC(C)C(Cl)=NOC(=O)Nc1ccc(S(N)(=O)=O)cc1	-1%	1.2µM*	u	1%	-99*	2.6µM*
COc1ccc(S(=O)(=O)N(C)c2ccc(C(=O)N3CCCCC3)cc2)cc1	-10%	u	-9%	0%	0	15µM*
CCN1C(=O)[C@H]2[C@@H](c3ccc(OC)cc3)N[C@]3(CCCN(Cc4ccc(C(F)(F)F)cc4)C3=O)[C@H]2C1=O	0%	u	-1%	32µM*	1	18µM*
CN(Cc1cc(C[C@@H]2C[C@H](NCc3cccnc3)C2(C)C)no1)c1ccccc1	x	x	x	19%[176 µM]	x	x
Cc1ccc2nc(-c3ccc(SCC(=O)Nc4nc(C)cs4)nc3)[nH]c2c1	-8%	18µM*	-27%	-12%	9	10µM*
O=S(=O)(c1ccc(F)c(F)c1)N1CCN(Cc2ncc(-c3ccc(F)cc3)o2)CC1	x	x	x	-10%	x	x
COc1ccc(-c2cc(C(F)(F)F)nc(SCCC(=O)Nc3cc(C)ccc3O)n2)cc1	x	x	x	-17%	x	x
CN(C)c1ccc(-c2cc(-c3ccccc3)nc(-c3ccccc3)c2)cc1	x	x	x	10%	x	x
Cc1cnc(NC(=O)c2csc3ccccc23)s1	x	x	x	23%	x	x
CCOC(=O)c1cc2c(=O)n3ccccc3nc2n(Cc2ccco2)c1=NC(=O)c1ccc(OC)cc1	-2%	6.5µM*	-12%	20%	2	5.2µM*
Cc1ccc(-n2c(=O)c3oc4ccccc4c3n(Cc3cccc(F)c3)c2=O)cc1C	x	26µM*	x	-25%	x	u
Cc1ccc(NC(=O)Cn2c(C)cc(C)c(C#N)c2=O)c(Cl)c1	-13%	-13%	4%	-4%	19	-1%
O=C(Nc1cc(C(F)(F)F)ccc1F)C1Cc2c(-c3ccccc3Oc3ccccc3)ccnc2O1 (stereo unspecified)	u	u	u	1%	-1	18µM*
CCC(=O)N1CCc2cc(CNS(=O)(=O)c3ccc(NC(=O)CC(C)C)cc3)ccc21	x	21µM*	x	-38%	x	18µM*
O=C(c1cccc2ccccc12)N1CCN(c2ccc([N+](=O)[O-])c(N3CCOCC3)c2)CC1	-23%	9.2µM*	-9%	-18%	-1	21µM*
COc1cccc(Cn2c(=O)c(-c3ccc(Cl)cc3)nc3cnc(N4CCN(C)CC4)nc32)c1	x	3%	x	u	x	-28%
O=C(CCn1c(=S)[nH]c2cc3c(cc2c1=O)OCO3)N1CCc2ccccc2C1	x	x	x	10%	x	x
CCCCN(CCCN)c1ccc(Br)cn1	7%	u	2%	x	x	u
COc1ccccc1NC(=S)N1CCN(c2nc(-c3ccccc3)cs2)CC1	-2%	18µM*	-9%	-5%	-3	16µM*
O=C(Nc1cccc(-c2nnc(-c3ccco3)o2)c1)C(c1ccccc1)c1ccccc1	-2%	u	-21%	10%	-21	16µM*
